Measurements from the supplement of paper PMC10849652.
The full data set covers some 7,900 targets. This sample favours those with a hit. About 0.6% of all pairs of compound and target were hits.

Assays:
Test in all cases: log2 fold change, soluble protein after heating vs DMSO (PISA); higher = thermal stabilisation; K562 cells, 10 uM, 30 min; active = over 0.2 and 3.5 SD of the protein, either way, in both replicates (recomputed)
IRAK-1-4 Inhibitor I = compound: C1COCCN1CCN2C3=CC=CC=C3N=C2NC(=O)C4=CC(=CC=C4)[N+](=O)[O-] [IRAK-1-4 Inhibitor I]
Method in brief: (§1)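 K562 cells (2×10^6 cells/mL) were treated with 10 μM compound for 30 min, and aliquots were heated for 3 min over 48°C-58°C. Pooled aliquots were extracted in PBS with 0.5% NP-40 at 4°C, and the supernatant after 21,000xg for 90 min was measured by TMTpro 16plex LC-MS/MS with channel sums equalised. Reported thermal stability, relative to control samples and from duplicates, is a log2 fold change.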

ibrutinib = compound: C=CC(=O)N1CCC[C@@H](n2nc(-c3ccc(Oc4ccccc4)cc3)c3c(N)ncnc32)C1 [ibrutinib]
Method in brief: as §1

[1] = compound: CC(=O)c1cnc2ccc(-c3cc(Cl)c(O)c(Cl)c3)nc2c1N[C@H]1CC[C@H](CN(C)C)CC1
Method in brief: as §1

ralimetinib = compound: CC(C)(C)Cn1c(N)nc2ccc(-c3[nH]c(C(C)(C)C)nc3-c3ccc(F)cc3)nc21 [ralimetinib]
Method in brief: as §1

[2] = compound: CC(C)(O)CC(=O)NCCn1ccc2ncnc(Nc3ccc(Oc4cccc(C(F)(F)F)c4)c(Cl)c3)c21
Method in brief: as §1

[3] = compound: CC(C)C1=C2N=C(C=C(N2N=C1)NCC3=CC=CC=C3)NCCCCCCN
Method in brief: as §1

[4] = compound: CC(C)C[C@@H](C=O)NC(=O)[C@H](CC(C)C)NC(=O)[C@H](CC(C)C)NC(=O)OCc1ccccc1
Method in brief: as §1

pinometostat = compound: CC(C)N(C[C@H]1O[C@@H](n2cnc3c(N)ncnc32)[C@H](O)[C@@H]1O)[C@H]1C[C@@H](CCc2nc3cc(C(C)(C)C)ccc3[nH]2)C1 [pinometostat]
Method in brief: as §1

[5] = compound: CC1=C(C(CC(=O)N1)C2=CC=C(C=C2)C(F)(F)F)C(=O)NC3=C(C=C4C(=C3)C=NN4)F
Method in brief: as §1

[6] = compound: CC1=C(C2=C(C=C1)C(=O)C3=CC=CC=C3N2CCCN)C
Method in brief: as §1

[7] = compound: CC1=C(C=C(C=C1)NC(=O)C2=CC(=CC=C2)C(C)(C)C#N)NC3=CC4=C(C=C3)N=CN(C4=O)C
Method in brief: as §1

[8] = compound: CC1=C(C=C(C=C1)NC(=O)C2=CC(=CC=C2)N(C)C)NC(=O)C3=CC=C(C=C3)O
Method in brief: as §1

[9] = compound: CC1=CC=C(C=C1)SC2=C3C=C(SC3=CN=C2)C(=O)N
Method in brief: as §1

[10] = compound: CC1=NC(=CC=C1)C2=C(N=C(N2)C(C)(C)C)C3=CC4=NC=CN=C4C=C3
Method in brief: as §1

Nexturastat A = compound: CCCCN(Cc1ccc(C(=O)NO)cc1)C(=O)Nc1ccccc1 [Nexturastat A]
Method in brief: as §1

vemurafenib = compound: CCCS(=O)(=O)Nc1ccc(F)c(C(=O)c2c[nH]c3ncc(-c4ccc(Cl)cc4)cc23)c1F [vemurafenib]
Method in brief: as §1

[11] = compound: CCCS(=O)(=O)Nc1ccc(F)c(C(=O)c2c[nH]c3ncc(Cl)cc23)c1F
Method in brief: as §1

[12] = compound: CCCc1cc(C)[nH]c(=O)c1CNC(=O)c1cc(-c2ccnc(N3CCN(C)CC3)c2)cc2c1cnn2C(C)C
Method in brief: as §1

givinostat = compound: CCN(CC)Cc1ccc2cc(COC(=O)Nc3ccc(C(=O)NO)cc3)ccc2c1 [givinostat]
Method in brief: as §1

barasertib = compound: CCN(CCCOc1ccc2c(Nc3cc(CC(=O)Nc4cccc(F)c4)[nH]n3)ncnc2c1)CCOP(=O)(O)O [barasertib]
Method in brief: as §1

Measured: log2 fold change

NUP98 (UniProt P52948)
UniProt P52948, sequence (P52948 whole entry, looked up): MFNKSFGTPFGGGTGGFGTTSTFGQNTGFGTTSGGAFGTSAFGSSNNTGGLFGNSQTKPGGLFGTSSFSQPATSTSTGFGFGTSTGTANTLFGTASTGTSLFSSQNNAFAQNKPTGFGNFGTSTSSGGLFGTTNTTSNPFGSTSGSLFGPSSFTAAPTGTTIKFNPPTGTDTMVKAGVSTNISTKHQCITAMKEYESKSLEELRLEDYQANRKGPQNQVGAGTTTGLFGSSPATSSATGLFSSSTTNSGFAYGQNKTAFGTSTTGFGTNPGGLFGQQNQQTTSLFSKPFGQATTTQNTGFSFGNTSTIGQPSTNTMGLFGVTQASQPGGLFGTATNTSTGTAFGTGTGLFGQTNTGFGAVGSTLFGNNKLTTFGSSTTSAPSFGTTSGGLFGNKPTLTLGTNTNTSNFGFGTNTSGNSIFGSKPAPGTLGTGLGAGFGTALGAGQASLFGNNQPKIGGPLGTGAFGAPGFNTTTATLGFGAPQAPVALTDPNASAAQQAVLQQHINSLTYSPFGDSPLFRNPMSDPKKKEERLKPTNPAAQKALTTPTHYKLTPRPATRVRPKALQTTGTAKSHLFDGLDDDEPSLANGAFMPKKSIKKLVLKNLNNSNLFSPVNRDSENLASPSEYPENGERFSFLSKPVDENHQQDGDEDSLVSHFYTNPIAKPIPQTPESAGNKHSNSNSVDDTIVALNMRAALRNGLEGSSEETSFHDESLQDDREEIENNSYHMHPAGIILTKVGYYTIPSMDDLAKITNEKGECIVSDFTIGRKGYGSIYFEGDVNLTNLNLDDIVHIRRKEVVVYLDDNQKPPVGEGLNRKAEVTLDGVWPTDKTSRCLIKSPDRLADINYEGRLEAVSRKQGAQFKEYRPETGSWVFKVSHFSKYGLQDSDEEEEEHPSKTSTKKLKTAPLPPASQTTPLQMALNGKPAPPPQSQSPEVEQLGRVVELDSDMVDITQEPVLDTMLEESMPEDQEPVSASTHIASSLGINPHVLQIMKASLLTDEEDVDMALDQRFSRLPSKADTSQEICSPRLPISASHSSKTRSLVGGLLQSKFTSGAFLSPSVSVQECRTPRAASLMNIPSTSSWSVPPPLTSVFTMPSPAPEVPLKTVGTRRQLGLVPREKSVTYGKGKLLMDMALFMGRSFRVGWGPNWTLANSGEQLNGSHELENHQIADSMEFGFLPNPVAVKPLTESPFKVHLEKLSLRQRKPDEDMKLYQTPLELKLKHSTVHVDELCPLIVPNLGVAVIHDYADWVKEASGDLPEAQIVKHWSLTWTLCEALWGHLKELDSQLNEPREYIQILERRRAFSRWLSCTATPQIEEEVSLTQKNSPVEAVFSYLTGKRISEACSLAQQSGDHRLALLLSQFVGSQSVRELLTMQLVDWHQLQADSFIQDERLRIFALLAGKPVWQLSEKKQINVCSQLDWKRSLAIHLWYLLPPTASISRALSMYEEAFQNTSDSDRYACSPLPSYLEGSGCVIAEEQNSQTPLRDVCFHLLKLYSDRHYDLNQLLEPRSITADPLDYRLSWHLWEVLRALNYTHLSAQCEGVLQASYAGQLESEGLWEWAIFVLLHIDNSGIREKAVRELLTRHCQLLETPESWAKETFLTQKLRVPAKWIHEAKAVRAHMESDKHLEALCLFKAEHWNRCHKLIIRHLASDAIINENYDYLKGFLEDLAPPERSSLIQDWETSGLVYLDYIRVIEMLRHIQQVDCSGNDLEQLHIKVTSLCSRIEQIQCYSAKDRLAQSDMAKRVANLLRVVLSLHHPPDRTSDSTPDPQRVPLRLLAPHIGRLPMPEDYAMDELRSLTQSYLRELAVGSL
inactive: IRAK-1-4 Inhibitor I -0.021 | ibrutinib -0.048 | [1] -0.146 | ralimetinib 0.04 | [2] 0 | [3] -0.071 | [4] 0.041 | pinometostat 0.03 | [5] -0.019 | [6] 0.013 | [7] -0.042 | [8] 0.064 | [9] -0.003 | [10] 0.031 | Nexturastat A 0.061 | vemurafenib 0.037 | [11] 0.068 | [12] 0.036 | givinostat 0.081 | barasertib 0.037

MRPL47 (UniProt Q9HD33)
inactive: IRAK-1-4 Inhibitor I -0.11 | ibrutinib 0.022 | [1] 0.003 | ralimetinib 0.056 | [2] 0.016 | [3] -0.001 | [4] 0.071 | pinometostat 0.181 | [5] 0.047 | [6] -0.083 | [7] 0.035 | [8] -0.045 | [9] -0.03 | [10] -0.078 | Nexturastat A 0.139 | vemurafenib -0.117 | [11] -0.097 | [12] 0.073 | givinostat 0.052 | barasertib -0.047

OXR1 (UniProt Q8N573)
UniProt Q8N573, sequence (Q8N573 whole entry, looked up): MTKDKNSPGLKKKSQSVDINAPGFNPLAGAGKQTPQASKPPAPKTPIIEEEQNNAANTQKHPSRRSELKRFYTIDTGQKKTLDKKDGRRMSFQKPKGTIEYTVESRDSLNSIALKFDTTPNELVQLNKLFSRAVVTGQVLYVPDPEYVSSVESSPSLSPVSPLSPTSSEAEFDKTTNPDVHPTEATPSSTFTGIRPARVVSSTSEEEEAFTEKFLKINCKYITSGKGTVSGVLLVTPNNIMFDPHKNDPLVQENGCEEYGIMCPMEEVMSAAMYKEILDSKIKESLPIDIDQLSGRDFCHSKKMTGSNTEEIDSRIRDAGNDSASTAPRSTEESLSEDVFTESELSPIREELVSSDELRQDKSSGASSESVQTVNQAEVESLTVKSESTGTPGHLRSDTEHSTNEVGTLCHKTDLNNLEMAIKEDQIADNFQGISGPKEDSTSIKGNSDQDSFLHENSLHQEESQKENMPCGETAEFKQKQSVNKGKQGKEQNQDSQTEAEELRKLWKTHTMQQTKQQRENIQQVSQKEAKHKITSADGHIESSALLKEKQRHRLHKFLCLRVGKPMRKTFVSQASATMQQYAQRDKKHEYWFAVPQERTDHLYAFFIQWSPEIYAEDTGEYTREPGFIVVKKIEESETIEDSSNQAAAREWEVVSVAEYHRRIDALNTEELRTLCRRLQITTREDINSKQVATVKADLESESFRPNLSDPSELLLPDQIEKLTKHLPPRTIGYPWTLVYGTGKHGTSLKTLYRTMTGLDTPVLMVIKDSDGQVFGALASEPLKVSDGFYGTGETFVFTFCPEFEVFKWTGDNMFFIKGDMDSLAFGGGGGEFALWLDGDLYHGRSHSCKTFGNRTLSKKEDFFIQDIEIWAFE
inactive: IRAK-1-4 Inhibitor I 0.048 | ibrutinib 0.016 | [1] -0.002 | ralimetinib -0.019 | [2] -0.035 | [3] -0.077 | [4] -0.004 | pinometostat 0.023 | [5] -0.008 | [6] 0.009 | [7] 0.005 | [8] -0.003 | [9] 0.005 | [10] 0.052 | Nexturastat A -0.025 | vemurafenib 0.023 | [11] -0.013 | [12] -0.062 | givinostat 0.012 | barasertib 0.027

MND1 (UniProt Q9BWT6)
UniProt Q9BWT6, sequence (Q9BWT6 whole entry, looked up): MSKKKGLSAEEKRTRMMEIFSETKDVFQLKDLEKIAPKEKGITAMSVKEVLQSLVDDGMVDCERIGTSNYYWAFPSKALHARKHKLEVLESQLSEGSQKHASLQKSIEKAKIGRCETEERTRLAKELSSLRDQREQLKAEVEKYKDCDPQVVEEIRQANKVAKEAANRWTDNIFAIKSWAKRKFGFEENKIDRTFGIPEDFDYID
inactive: IRAK-1-4 Inhibitor I -0.022 | ibrutinib 0.069 | [1] -0.053 | ralimetinib 0.052 | [2] 0.008 | [3] -0.182 | [4] 0.173 | pinometostat 0.076 | [5] 0.058 | [6] 0.043 | [7] 0.034 | [8] 0.021 | [9] 0 | [10] 0.025 | Nexturastat A -0.043 | vemurafenib -0.016 | [11] -0.024 | [12] -0.091 | givinostat 0.048 | barasertib -0.032

NNT (UniProt Q13423)
UniProt Q13423, sequence (Q13423 whole entry, looked up): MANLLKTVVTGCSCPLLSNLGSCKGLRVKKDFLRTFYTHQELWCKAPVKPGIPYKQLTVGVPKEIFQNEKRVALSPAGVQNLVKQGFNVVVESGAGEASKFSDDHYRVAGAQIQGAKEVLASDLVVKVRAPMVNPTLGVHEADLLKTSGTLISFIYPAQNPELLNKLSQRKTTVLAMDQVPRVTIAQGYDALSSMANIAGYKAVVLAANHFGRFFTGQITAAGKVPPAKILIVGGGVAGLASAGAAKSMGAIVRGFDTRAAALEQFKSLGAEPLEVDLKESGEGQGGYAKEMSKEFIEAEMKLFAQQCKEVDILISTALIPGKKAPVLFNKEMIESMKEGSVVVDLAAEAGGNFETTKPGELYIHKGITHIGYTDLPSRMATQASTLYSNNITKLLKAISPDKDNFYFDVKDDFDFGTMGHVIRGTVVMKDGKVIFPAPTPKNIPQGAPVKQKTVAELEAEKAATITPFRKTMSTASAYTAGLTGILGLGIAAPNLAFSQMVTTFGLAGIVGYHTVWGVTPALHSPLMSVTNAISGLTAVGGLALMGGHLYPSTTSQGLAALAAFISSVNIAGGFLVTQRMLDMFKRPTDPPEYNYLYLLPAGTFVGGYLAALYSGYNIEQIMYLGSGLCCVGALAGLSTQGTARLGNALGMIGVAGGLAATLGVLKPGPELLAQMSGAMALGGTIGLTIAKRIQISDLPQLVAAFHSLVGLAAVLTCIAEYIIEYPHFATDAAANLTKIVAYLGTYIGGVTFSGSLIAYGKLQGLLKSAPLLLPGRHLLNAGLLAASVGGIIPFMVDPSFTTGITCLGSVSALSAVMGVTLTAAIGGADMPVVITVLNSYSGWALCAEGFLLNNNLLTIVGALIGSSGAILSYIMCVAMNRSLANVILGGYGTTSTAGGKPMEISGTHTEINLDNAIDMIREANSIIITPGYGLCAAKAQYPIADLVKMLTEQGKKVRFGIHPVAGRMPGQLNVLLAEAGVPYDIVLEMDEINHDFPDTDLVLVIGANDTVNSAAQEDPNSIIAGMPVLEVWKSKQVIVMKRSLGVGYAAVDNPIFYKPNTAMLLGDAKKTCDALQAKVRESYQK
inactive: IRAK-1-4 Inhibitor I 0.013 | ibrutinib -0.018 | [1] -0.016 | ralimetinib -0.099 | [2] -0.056 | [3] 0.016 | [4] -0.053 | pinometostat -0.029 | [5] -0.022 | [6] 0.037 | [7] 0.02 | [8] -0.004 | [9] 0.004 | [10] 0.058 | Nexturastat A -0.091 | vemurafenib 0.025 | [11] 0.016 | [12] -0.023 | givinostat 0.001 | barasertib 0.01

NA, A0A096LPI6
inactive: IRAK-1-4 Inhibitor I 0.065 | ibrutinib 0.022 | [1] 0.046 | ralimetinib -0.057 | [2] 0.008 | [3] 0.058 | [4] -0.016 | pinometostat -0.043 | [5] 0.018 | [6] 0.004 | [7] -0.018 | [8] 0.032 | [9] 0.051 | [10] 0.039 | Nexturastat A -0.093 | vemurafenib 0.008 | [11] 0.052 | [12] -0.033 | givinostat -0.055 | barasertib -0.003

MPP1 (UniProt Q00013)
UniProt Q00013, sequence (Q00013 whole entry, looked up): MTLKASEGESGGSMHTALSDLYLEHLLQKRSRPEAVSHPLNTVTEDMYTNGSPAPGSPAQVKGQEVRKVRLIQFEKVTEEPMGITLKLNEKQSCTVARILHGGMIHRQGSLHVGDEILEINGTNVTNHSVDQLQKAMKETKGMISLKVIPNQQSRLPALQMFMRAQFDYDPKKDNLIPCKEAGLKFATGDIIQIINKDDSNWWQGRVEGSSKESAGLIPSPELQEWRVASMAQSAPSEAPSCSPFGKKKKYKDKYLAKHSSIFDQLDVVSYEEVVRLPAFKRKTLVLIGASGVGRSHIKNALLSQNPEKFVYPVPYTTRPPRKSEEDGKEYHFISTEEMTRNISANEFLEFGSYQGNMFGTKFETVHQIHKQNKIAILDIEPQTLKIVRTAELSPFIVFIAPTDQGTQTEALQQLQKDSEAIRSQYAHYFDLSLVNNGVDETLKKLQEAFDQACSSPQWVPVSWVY
inactive: IRAK-1-4 Inhibitor I -0.073 | ibrutinib -0.047 | [1] -0.071 | ralimetinib 0.075 | [2] -0.087 | [3] -0.147 | [4] 0.023 | pinometostat 0.011 | [5] -0.023 | [6] 0.029 | [7] 0.117 | [8] -0.052 | [9] 0.043 | [10] 0.025 | Nexturastat A 0.002 | vemurafenib 0.029 | [11] 0.04 | [12] 0.053 | givinostat 0.062 | barasertib 0.034

NOSIP (UniProt Q9Y314)
UniProt Q9Y314, sequence (Q9Y314 whole entry, looked up): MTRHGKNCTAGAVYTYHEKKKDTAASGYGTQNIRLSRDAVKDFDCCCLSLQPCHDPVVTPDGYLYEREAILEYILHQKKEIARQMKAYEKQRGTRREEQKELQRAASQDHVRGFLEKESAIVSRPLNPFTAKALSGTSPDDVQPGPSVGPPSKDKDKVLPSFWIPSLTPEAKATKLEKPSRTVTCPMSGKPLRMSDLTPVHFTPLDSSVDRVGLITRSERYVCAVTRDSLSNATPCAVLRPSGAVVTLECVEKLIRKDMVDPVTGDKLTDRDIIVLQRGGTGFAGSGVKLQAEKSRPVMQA
inactive: IRAK-1-4 Inhibitor I -0.401 | ibrutinib -0.032 | [1] -0.033 | ralimetinib -0.065 | [2] -0.135 | [3] -0.106 | [4] -0.039 | pinometostat 0.085 | [5] -0.143 | [6] 0.186 | [7] 0.02 | [8] -0.2 | [9] 0.032 | [10] 0.012 | Nexturastat A 0.149 | vemurafenib 0.247 | [11] 0.168 | [12] 0.047 | givinostat 0.14 | barasertib 0.197
